GDH-TPI counter = GDH-TPI coupled enzyme inhibition counter-screen; AID 588335; GDH-TPI coupled enzyme counterscreen, NADH absorbance; hit rate 1.2% among 360,000; inhibition, % at 4.8 µM; in the data active means inhibition above about 30%
PrPC TRFRET = cell surface PrPC inhibition, primary TR-FRET screen. inhibition, % at 13.8 µM. AID 720596. TR-FRET read-out. hit rate 0.43% among 370,000; in the data active means inhibition above about 24%
BJeLR lethal = BJeLR cell viability loss; BJeLR (HRASV12) viability, CellTiter-Glo ATP luminescence, 48 h; inhibition, % (test concentration not listed); hit rate 0.17% among 300,000; in the data active means inhibition above about 50%; inconclusive means no clear call, values can overlap the other calls
PrP UTR inh = inhibition of PrP 5' UTR reporter expression; inhibition, % (test concentration not listed); AID 488862; cell-based PrP 5' UTR mRNA reporter, plate reader; hit rate 0.35% among 340,000; in the data active means inhibition above about 52%
Mtb FBA inh = inhibitors of M. tuberculosis fructose-bisphosphate aldolase; purified M. tuberculosis FBA, fluorescence read-out; inhibition, % at 1 µM; hit rate 2.3% among 360,000; in the data active means inhibition above about 27%
PfHsp40 rescue = compounds rescuing yeast from Plasmodium falciparum HSP40 toxicity. S. cerevisiae expressing PfHsp40, growth rescue, ATP luminescence. growth rescue, % at 12.5 µM. hit rate 0.68% among 340,000. AID 504582; in the data active means growth rescue above about 28%, passing the limit was not always enough; inconclusive means no clear call, values can overlap the other calls;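 further: yeast W303a lacking pdr1 and pdr3 grown in galactose medium; growth measured after three days at 30 °C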
PrPC confirm = cell surface PrPC inhibition, TR-FRET confirmation. shares compounds with PrPC TRFRET. cell surface PrPC level. inhibition, % at 13.8 µM. hit rate 65% among 1,500. AID 743200; in the data active means inhibition above about 25%
LD9 tox = kills or reduces viability of LD9 cells in PrPc counter-screen; shares compounds with PrPC TRFRET; AID 743201; inhibition, % at 13.8 µM; hit rate 29% among 1,500; LD9 cells cytotoxicity, luminescence viability; in the data active means inhibition above about 9.5%
Hits are given with their value; - = inactive; ? = inconclusive; . = no result shown; + = active, no number. Only some compounds are listed: those with a hit (about 4.5% of all), similar ones and a draw of the others.

SMILES | GDH-TPI counter | PrPC TRFRET | BJeLR lethal | PrP UTR inh | Mtb FBA inh | PfHsp40 rescue | PrPC confirm | LD9 tox
CC(=O)Nc1ccc(NC(=O)c2nc(S(=O)(=O)Cc3ccccc3)ncc2Cl)cc1 | - | 65.1 | - | - | - | - | - | 78.2
CCC(C)NC(=O)c1cccc(OCc2c(C)noc2C)c1 (stereo not given) | - | - | - | - | - | - | . | .
O=c1oc2ccccc2c2c1C(O)CO2 (stereo not given) | - | - | - | - | - | - | . | .
CC(c1ccccc1)N1CC[C@H]2C=CC[C@@H](C(=O)Nc3ccc(F)c(F)c3)[C@H]2C1=O (stereo not given in full) | . | - | . | . | . | . | . | .
COc1ccc(NS(=O)(=O)c2ccc3nc(COc4ccc(C#N)cc4)[nH]c3c2)cc1 | - | - | - | - | - | - | . | .
C[C@@H]1ON(C)[C@H]2C[C@H]3c4cc(-c5cc6ccccc6o5)ccc4CCN3C[C@@H]12 | . | - | . | . | . | . | . | .
O=C(Nc1ccccc1)c1ccc(CSc2ncccn2)cc1 | - | 36.8 | - | - | - | - | 38.2 | -
COC(=O)Cc1c(C)c2ccc(O)c(CNCc3ccc(OC)c(OC)c3)c2oc1=O | - | 25 | - | - | + | - | - | -
COc1ccccc1N(CC(=O)NC1CC2CCC1C2)S(=O)(=O)c1ccc(C)cc1 (stereo not given) | - | 55.2 | - | - | - | - | - | -
CCN(CC)Cc1c(O)ccc2c(-c3ccccc3)cc(=O)oc12 | - | - | - | - | - | - | . | .
OC(CNCC1CCCO1)Cn1c2ccc(Cl)cc2c2cc(Cl)ccc21 (stereo not given) | - | - | - | - | - | - | . | .
COc1cc2c(cc1OC)-c1cc(Nc3ccc(C)cc3)nc(=O)n1CC2 | - | - | - | - | - | - | . | .
C#CCOCCOCCOCCNc1nc(N2CCN(C(=O)Cn3cc(CCCN=C(N)N)nn3)CC2)nc(N2CCN(C(=O)[C@H](Cc3ccc(O)cc3)n3cc(CCO)nn3)CC2)n1 | . | - | . | . | . | . | . | .
N#Cc1ccc(/C=C2\CC3(OC(=O)c4ccc(F)cc4)CCCN2C3)cc1 (stereo not given) | . | - | . | . | . | . | . | .
O=C(O)c1cc(-c2ccc(O)cc2)nc2ccccc12 | . | . | - | . | . | . | . | .
COc1cc(N(C)C)ccc1C=c1c2ccccc2n2c1cc(-c1ccccc1)[n+]2C | - | 31 | . | - | - | ? | 48 | 68
Cc1cc(C(=O)NNc2ccc(Cl)cc2)no1 | - | 30.9 | - | - | - | - | 33.2 | -
Cc1c(C(=O)c2ccccc2C(=O)O)sc2ccccc12 | - | 33 | - | - | - | - | 54 | -
Cc1cc(Cl)ccc1C(=O)C1CCCN(C(=O)CN2CCOC2=O)C1 (stereo not given) | - | - | - | - | - | - | . | .
CSc1ncnc2c1ncn2CCCNCc1cccc2ccccc12 | - | - | . | . | - | . | . | .
CC1C(OC(=O)CCC(=O)NC(C)(C)CO)O[C@H]2OC3(C)CC[C@H]4[C@H](C)CCC1C24OO3 (stereo not given in full) | - | 32.7 | - | - | - | 121.8 | 33.0 | 19.3
CC1CCC(NC(=O)c2cc3c(s2)CCCC3)CC1 (stereo not given) | - | 49.9 | - | - | - | - | 63.5 | -
Cc1cc2cc(CNC(=O)c3cccc([N+](=O)[O-])c3)ccc2n1C | - | 37 | - | - | - | - | - | -
Cc1cc(O)c(C(C)C)cc1C1(c2cc(C(C)C)c(O)cc2C)OC(=O)c2ccccc21 | - | 25.1 | - | - | - | - | - | -
Cc1cccc(C2=NN(c3ccccc3)[C@@H](C(=O)N3CCOC3=O)[C@@H]2c2ccc([N+](=O)[O-])cc2)c1 | - | - | . | - | - | - | . | .
SMILES | GDH-TPI counter | PrPC TRFRET | BJeLR lethal | PrP UTR inh | Mtb FBA inh | PfHsp40 rescue | PrPC confirm | LD9 tox
O=C1c2ccccc2NC(c2ccc(O)cc2)N1c1ccccc1 (stereo not given) | - | - | - | - | - | - | . | .
OC(c1ccccc1)C1(c2ccccc2)CCN(Cc2ccccc2)CC1 (stereo not given) | . | - | . | . | . | . | . | .
O=Cc1s/c(=N\S(=O)(=O)c2ccccc2)n(CCCCl)c1Cl | - | 75.8 | - | - | - | - | 95.5 | 89.7
CC(C)(C)C(=O)NNC(=O)COc1ccc2ccccc2c1Br | - | 72.3 | - | - | - | - | 70.9 | -
COc1ccc(C(=O)OCC(N)=O)cc1[N+](=O)[O-] | - | - | - | - | - | - | . | .
COc1ccc(C)cc1CN1C(=O)c2ccccc2C1=O | - | 27.8 | - | - | - | - | - | -
CC(=O)Nc1ccc(Nc2nc(-c3ccccc3)nc3ccccc23)cc1 | - | 29.6 | - | - | - | - | - | 16.7
N#CC(C(=O)C12CC3CC(CC(C3)C1)C2)c1nc2ccccc2[nH]1 (stereo not given) | - | 35 | - | - | - | - | - | -
COc1ccc(-c2cnc3ncnn3c2N)cc1 | - | - | - | - | - | - | . | .
CC(=O)c1cccc(NC(=O)C2=CN3CCS(=O)(=O)N=C3C=C2)c1 | - | 46 | . | - | - | - | 46 | -
O=C(Cc1cccs1)Nc1nc(-c2ccc(F)cc2F)cs1 | - | 26.2 | - | - | - | ? | - | -
COc1cc(C(=O)NCCCn2ccnc2)cc(OC)c1OC | - | - | - | - | - | - | . | .
O=C(Nc1nnc(CC(c2ccccc2)c2ccccc2)s1)c1ccco1 | - | 40.4 | - | - | - | - | 42.1 | -
CS(=O)(=O)Nc1ccccc1C(=O)N1CCOCC1 | - | 34.3 | - | - | - | - | - | -
CCOC(=O)CSc1nnc(CNC(=O)c2cccc(C)c2)n1-c1ccccc1OC | - | - | - | - | - | - | . | .
FC(F)(F)c1cccc(Sc2cc(C(F)(F)F)nc(-c3ccccn3)n2)c1 | - | - | - | - | - | - | . | .
CCC1CCCCN1S(=O)(=O)c1ccc(NC(=O)c2nc(S(C)(=O)=O)ncc2Cl)cc1 (stereo not given) | - | 79.0 | - | - | - | - | 83.3 | 96.9
CN(C)c1ccc(Sc2ccc3nc(N)nc(N)c3c2)cc1 | - | 32.9 | . | . | - | . | 34.9 | 15.4
CN(C)Cc1c(C(=O)N/N=C/CCc2ccccc2)nnn1-c1nonc1N | - | - | - | - | - | - | . | .
C[C@H](CO)N1C[C@H](C)[C@@H](CN(C)C(=O)Nc2ccccc2)Oc2ccc(NC(=O)Nc3ccc(C(F)(F)F)cc3)cc2C1=O | - | - | . | - | - | - | . | .
C[C@H](NC(=O)OCc1ccccc1)P(=O)(O)O | . | - | . | . | . | . | . | .
O=C(NCCc1c[nH]c2ccccc12)OCc1cn(Cc2cccc(F)c2)nn1 | . | - | . | . | . | . | . | .
Cc1cc(-c2ccc(N3CCOCC3)cc2)nc2ccccc12 | - | - | - | - | - | - | . | .
CCCNC(=O)c1c[nH]c2ccc(S(=O)(=O)N(C)c3ccc(OCC)cc3)cc2c1=O | . | - | - | . | . | . | . | .
COc1ccc(C(=O)C[n+]2cc(Br)cc3ccccc32)cc1[N+](=O)[O-] | - | 26.7 | - | - | - | - | - | -
CCC(C)(C)n1nnnc1CN1CCC(c2nc3ccc(C)cc3[nH]2)CC1 | - | 33 | - | - | - | - | 32 | -
O=[N+]([O-])c1c(Nc2ccc(O)cc2)cc(Cl)c2nonc12 | - | 79.5 | 52.1 | - | - | - | 94.5 | 99.2
COC(=O)CSc1ccnc2cc(Cl)ccc12 | - | 68.1 | - | - | - | - | 91.9 | -

Compound activity: PubChem BioAssay, several laboratories
